Activity calls are given as the source filed them. The calls were made as follows: active = hit-call score of the fitted dose curve at least 0.9, where 1 is the maximum; inactive = score below 0.9.
Assays:
Settings in all cases: mRNA level, 48 h; actives raise or lower the signal
CYP2C8 (gene 1558) = experiment: LTEA_HepaRG_CYP2C8: Life Technologies and Expression Analysis (LTEA) Assay for CYP2C8 using HepaRG (AID 2283483)
Outline: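 Differentiated HepaRG cells in serum-free induction medium exposed 48 h in duplicate to 8 half-log concentrations from 100 uM in 0.5% DMSO. CYP2C8 mRNA by qRT-PCR normalized to ACTB, GAPDH, POLR2A; bidirectional fit versus DMSO.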

CYP2C9 (gene 1559) = experiment: LTEA_HepaRG_CYP2C9: Life Technologies and Expression Analysis (LTEA) Assay for CYP2C9 using HepaRG (AID 2283484)
Outline: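 Differentiated human HepaRG cells in serum-free induction medium were exposed 48 h to chemicals in 8-point half-log series from 100 uM (0.5% DMSO), in duplicate. CYP2C9 mRNA was measured by qRT-PCR, normalized to ACTB/GAPDH/POLR2A, with bidirectional fitting versus DMSO.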

CYP2E1 (gene 1571) = experiment: LTEA_HepaRG_CYP2E1: Life Technologies and Expression Analysis (LTEA) Assay for CYP2E1 using HepaRG (AID 2283485)
Outline: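 Differentiated HepaRG cells were treated in duplicate for 48 h with chemicals in 0.5% DMSO, from 100 uM downward in half-log dilutions. RNA was then analysed by qRT-PCR for CYP2E1 induction or loss.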

CYP4A11 (gene 1579) = experiment: LTEA_HepaRG_CYP4A11: Life Technologies and Expression Analysis (LTEA) Assay for CYP4A11 using HepaRG (AID 2283486)
Outline: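 Readout is CYP4A11 transcript level by qRT-PCR, normalized to three housekeeping genes and fitted bidirectionally against 0.5% DMSO. Human HepaRG cells were treated 48 h, in duplicate, with an 8-point half-log series topping at 100 uM.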

[1] = read-out: Cytochrome P450 3A4 (Homo sapiens) (UniProt P08684); experiment: LTEA_HepaRG_CYP3A4: Life Technologies and Expression Analysis (LTEA) Assay for CYP3A4 using HepaRG (AID 2283487)
Outline: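 In a human hepatic line (HepaRG), duplicate wells were treated 48 h with up to 100 uM chemical in half-log dilutions. Endpoint: CYP3A4 mRNA induction or loss relative to 0.5% DMSO vehicle, by qRT-PCR.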

[2] = read-out: DNA damage-inducible transcript 3 (DDIT3), DDIT3 (gene 1649); experiment: LTEA_HepaRG_DDIT3: Life Technologies and Expression Analysis (LTEA) Assay for DNA damage-inducible transcript 3 (DDIT3) using HepaRG (AID 2283488)
Outline: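 Changes in DDIT3 transcript, in either direction relative to 0.5% DMSO vehicle, were quantified by TaqMan qRT-PCR after 48 h chemical exposure of HepaRG cells at 8 concentrations, maximum 100 uM.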

[3] = read-out: Pro-epidermal growth factor (Homo sapiens) (UniProt P01133); experiment: LTEA_HepaRG_EGF: Life Technologies and Expression Analysis (LTEA) Assay for Epidermal growth factor (EGF) using HepaRG (AID 2283489)
Outline: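 EGF transcript measured by Fluidigm TaqMan qRT-PCR with three housekeeping genes for normalization, 48 h after dosing HepaRG cultures in duplicate (top 100 uM, half-log steps, 0.5% DMSO vehicle). Gain or loss relative to DMSO fitted.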

[4] = read-out: Early growth response protein 1 (EGR1) transcription factor, EGR1 (gene 1958); experiment: LTEA_HepaRG_EGR1: Life Technologies and Expression Analysis (LTEA) Assay for Early growth response protein 1 (EGR1) transcription factor using HepaRG (AID 2283490)
Outline: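 Differentiated HepaRG cells in serum-free induction medium exposed 48 hours, duplicate, to 8 half-log concentrations up to 100 uM in 0.5% DMSO. EGR1 mRNA measured by TaqMan qRT-PCR, normalized to ACTB, GAPDH, POLR2A; bidirectional fit versus DMSO.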

[5] = read-out: Ezrin (EZR), EZR (gene 7430); experiment: LTEA_HepaRG_EZR: Life Technologies and Expression Analysis (LTEA) Assay for Ezrin (EZR) using HepaRG (AID 2283491)
Outline: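 Gain or loss of EZR mRNA is scored relative to 0.5% DMSO in human HepaRG cultures treated 48 h with test chemicals in duplicate, eight half-log concentrations from 100 uM.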

[6] = read-out: Cytochrome P450 3A7 (Homo sapiens) (UniProt P24462); experiment: LTEA_HepaRG_CYP3A7: Life Technologies and Expression Analysis (LTEA) Assay for CYP3A7 using HepaRG (AID 2283492)
Outline: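 CYP3A7 transcript measured by qRT-PCR (ACTB, GAPDH, POLR2A normalization) after 48 h chemical exposure of HepaRG cells in duplicate. Eight half-log concentrations, maximum 100 uM, 0.5% DMSO vehicle; bidirectional curve fitting against DMSO baseline.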

[7] = read-out: Fatty Acid-Binding Protein 1 (FABP1), FABP1 (gene 2168); experiment: LTEA_HepaRG_FABP1: Life Technologies and Expression Analysis (LTEA) Assay for Fatty Acid-Binding Protein 1 (FABP1) using HepaRG (AID 2283494)
Outline: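 Differentiated human HepaRG cells exposed 48 h in serum-free induction medium to eight half-log concentrations up to 100 uM (0.5% DMSO), duplicate. FABP1 mRNA by qRT-PCR, normalised to ACTB, GAPDH, POLR2A; bidirectional fitting against DMSO.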

[8] = read-out: Cytochrome P450 7A1 (Homo sapiens) (UniProt P22680); experiment: LTEA_HepaRG_CYP7A1: Life Technologies and Expression Analysis (LTEA) Assay for Cytochrome P450 7A1 (CYP7A1) using HepaRG (AID 2283496)
Outline: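 Gene expression endpoint in human HepaRG liver cells treated for 48 h with test chemicals (up to 100 uM, 0.5% DMSO). Values come from bidirectional concentration-response fitting versus DMSO.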

[9] = read-out: Glutathione S-Transferase (GSTA2), GSTA2 (gene 2939); experiment: LTEA_HepaRG_GSTA2: Life Technologies and Expression Analysis (LTEA) Assay for Glutathione S-Transferase (GSTA2) using HepaRG (AID 2283497)
Outline: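 Differentiated human HepaRG cells were exposed in duplicate for 48 h in serum-free induction medium, 8 points from 100 uM top in half-log steps, 0.5% DMSO. GSTA2 mRNA was measured by TaqMan qRT-PCR, normalized to ACTB, GAPDH and POLR2A; bidirectional fit versus DMSO.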

[10] = read-out: growth arrest and DNA damage 45 (GADD45G), GADD45G (gene 10912); experiment: LTEA_HepaRG_GADD45G: Life Technologies and Expression Analysis (LTEA) Assay for growth arrest and DNA damage 45 (GADD45G) using HepaRG (AID 2283499)
Outline: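 GADD45G transcript level by qRT-PCR (housekeeping-normalized: ACTB, GAPDH, POLR2A) after 48 h chemical treatment of a single HepaRG lot in serum-free induction medium; eight-point half-log series up to 100 uM in 0.5% DMSO, duplicates, up- or down-regulation scored.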

[11] = read-out: Glutamate-cysteine ligase regulatory (GCLM), GCLM (gene 2730); experiment: LTEA_HepaRG_GCLM: Life Technologies and Expression Analysis (LTEA) Assay for Glutamate-cysteine ligase regulatory (GCLM) using HepaRG (AID 2283500)
Outline: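 Human liver HepaRG cultures receive test chemicals for 48 hours at up to 100 uM in 0.5% DMSO. GCLM expression is measured by qRT-PCR and analysed for increases or decreases against vehicle.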

[12] = read-out: Heat shock 70 kDa protein 1 (HSPA1A), gene 3303; experiment: LTEA_HepaRG_HSPA1A: Life Technologies and Expression Analysis (LTEA) Assay for Heat shock 70 kDa protein 1 (HSPA1A) using HepaRG (AID 2283502)
Outline: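 HSPA1A induction in human HepaRG liver cells is measured after 48 h of chemical treatment (100 uM maximum, 0.5% DMSO vehicle). Expression comes from qRT-PCR normalized to endogenous controls.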

[13] = read-out: Glutathione S-transferase M3 (GSTM3), GSTM3 (gene 2947); experiment: LTEA_HepaRG_GSTM3: Life Technologies and Expression Analysis (LTEA) Assay for Glutathione S-transferase M3 (GSTM3) using HepaRG (AID 2283501)
Outline: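 GSTM3 transcript levels came from Fluidigm TaqMan qRT-PCR normalized to three housekeeping genes, fitted in both directions against DMSO. HepaRG cultures received chemicals for 48 h in serum-free induction medium (0.5% DMSO), 8 half-log concentrations up to 100 uM, duplicate.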

[14] = read-out: Glutamate-cysteine ligase catalytic (GCLC), GCLC (gene 2729); experiment: LTEA_HepaRG_GCLC: Life Technologies and Expression Analysis (LTEA) Assay for Glutamate-cysteine ligase catalytic (GCLC) using HepaRG (AID 2283498)
Outline: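 Differentiated HepaRG cells exposed 48 h in serum-free induction medium, eight-point half-log series topping at 100 uM in 0.5% DMSO, duplicates. GCLC mRNA by qRT-PCR normalized to ACTB, GAPDH and POLR2A, fitted bidirectionally versus DMSO.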

CYP3A5 (gene 1577) = experiment: LTEA_HepaRG_CYP3A5: Life Technologies and Expression Analysis (LTEA) Assay for CYP3A5 using HepaRG (AID 2283493)
Outline: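 mRNA induction or loss of CYP3A5 assessed in HepaRG after 48 h dosing, 100 uM top concentration, duplicate wells; TaqMan qRT-PCR with ACTB, GAPDH, POLR2A normalization; 0.5% DMSO as negative control.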

Measured: AC50

Chain of Cytochrome P450 3A4 (Homo sapiens) (P08684 whole entry, looked up): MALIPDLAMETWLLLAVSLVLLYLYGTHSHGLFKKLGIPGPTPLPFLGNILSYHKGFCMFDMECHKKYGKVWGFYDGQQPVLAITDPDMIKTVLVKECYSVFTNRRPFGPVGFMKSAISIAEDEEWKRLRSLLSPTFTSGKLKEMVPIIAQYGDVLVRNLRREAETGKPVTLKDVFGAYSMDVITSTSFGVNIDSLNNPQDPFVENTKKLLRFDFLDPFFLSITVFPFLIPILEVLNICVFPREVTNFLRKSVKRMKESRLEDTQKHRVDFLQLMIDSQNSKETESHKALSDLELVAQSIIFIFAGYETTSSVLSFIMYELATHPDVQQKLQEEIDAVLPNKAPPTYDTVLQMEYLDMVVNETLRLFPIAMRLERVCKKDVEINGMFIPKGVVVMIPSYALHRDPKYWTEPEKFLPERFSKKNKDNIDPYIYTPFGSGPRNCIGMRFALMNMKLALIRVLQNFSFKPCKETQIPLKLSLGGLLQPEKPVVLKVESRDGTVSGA
Chain of Cytochrome P450 3A7 (Homo sapiens) (P24462 whole entry, looked up): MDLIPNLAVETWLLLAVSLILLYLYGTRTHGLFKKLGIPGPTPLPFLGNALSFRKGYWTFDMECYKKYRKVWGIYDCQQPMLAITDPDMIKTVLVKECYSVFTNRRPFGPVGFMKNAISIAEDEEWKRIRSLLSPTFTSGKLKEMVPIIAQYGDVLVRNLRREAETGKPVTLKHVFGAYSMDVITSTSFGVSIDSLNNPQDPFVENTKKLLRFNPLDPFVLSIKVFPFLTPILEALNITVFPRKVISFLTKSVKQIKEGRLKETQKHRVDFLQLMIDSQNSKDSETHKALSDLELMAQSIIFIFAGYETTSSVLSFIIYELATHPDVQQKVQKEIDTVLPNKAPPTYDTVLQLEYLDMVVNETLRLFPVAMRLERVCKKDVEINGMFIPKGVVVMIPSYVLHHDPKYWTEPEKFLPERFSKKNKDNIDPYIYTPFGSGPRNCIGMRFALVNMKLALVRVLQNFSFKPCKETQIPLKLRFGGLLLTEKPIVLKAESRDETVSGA

CNC(=O)Oc1cccc2c1OC(C)(C)O2
not listed: [13] | [14] | CYP3A5 (gene 1577)
inactive: all other assays above

CC(C)=CC1C(C(=O)OCN2C(=O)C3=C(CCCC3)C2=O)C1(C)C (stereo not given)
not listed: [13] | [14] | CYP3A5 (gene 1577)
inactive: all other assays above

CCNc1nc(Cl)nc(NC(C)(C)C#N)n1
active: CYP2E1 (gene 1571) 13.2 µM | CYP4A11 (gene 1579) 39.9 µM | [1] 4.42 µM | [6] 1.77 µM
not listed: [14] | CYP3A5 (gene 1577)
inactive: all other assays above

COP(=O)(NC(C)=O)SC (stereo not given)
not listed: [14] | CYP3A5 (gene 1577)
inactive: all other assays above

CCCCSP(=O)(SCCCC)SCCCC
active: CYP2E1 (gene 1571) 63.4 µM | CYP4A11 (gene 1579) 76.2 µM | [1] 26.1 µM | [2] 76 µM | [7] 92.5 µM | [8] 50 µM
not listed: [14] | CYP3A5 (gene 1577)
inactive: all other assays above

CCCOCC(=Nc1ccc(Cl)cc1C(F)(F)F)n1ccnc1
inactive: [3] | [4] | [5] | [10] | [11]
active: CYP2C8 (gene 1558) 25.7 µM | CYP2C9 (gene 1559) 20.3 µM | CYP2E1 (gene 1571) 13.2 µM | CYP4A11 (gene 1579) 23 µM | [1] 73.5 µM | [2] 72.4 µM | [6] 23 µM | [7] 14.6 µM | [8] 30.6 µM | [9] 35 µM | [12] 81.9 µM

CCOC(=O)CC(SP(=O)(OC)OC)C(=O)OCC (stereo not given)
active: CYP2E1 (gene 1571) 25.1 µM | [8] 50 µM
not listed: [13] | CYP3A5 (gene 1577)
inactive: all other assays above

CCOP(=S)(OCC)Oc1ccc2c(C)c(Cl)c(=O)oc2c1
active: CYP2E1 (gene 1571) 31.6 µM | CYP4A11 (gene 1579) 50 µM | [2] 80.3 µM | [7] 24.6 µM | [8] 15.5 µM | [9] 82 µM | [10] 50 µM
not listed: [1] | [13]
inactive: all other assays above

CCC(=NOC/C=C/Cl)C1=C(O)CC(C2CCOCC2)CC1=O (stereo not given)
not listed: [14] | CYP3A5 (gene 1577)
inactive: all other assays above
